Test results reported in PubChem BioAssay (Tox21).
Results filed as inconclusive are left out. Calls of active or inactive are those of the source. Unless noted, the call rests on the fitted dose curve; in most records, active means well fitted curve in the direction sought with a large enough effect in the repeat runs; inconclusive means weak or mixed curves; inactive means no such curve, though single readings can be large; an effect the other way counts as inactive or inconclusive.

Columns and labels:
[1] = qHTS assay for small molecule agonists of the p53 signaling pathway (AID 651631; calls by dose curve; further: nearly all actives have a fitted effect of over 15% in size)
Procedure, shortened: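 HCT-116 p53RE-bla reporter line, 16 h compound treatment at 37 °C, then fluorescence after 2 h with B/G FRET substrate.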

[2] = qHTS assay for small molecules that induce genotoxicity in human embryonic kidney cells expressing luciferase-tagged ATAD5 (AID 651632); further: nearly all actives have a fitted effect of over 15% in size
Procedure, shortened: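 HEK293T cells carrying luciferase-tagged ATAD5 were given compound or DMSO vehicle and incubated 16 hr at 37C, 5% CO2. Luciferase activity was read after 30 min at room temperature with Amplite; a rise signals genotoxic stress.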

[3] = qHTS assay for small molecule agonists of the p53 signaling pathway - cell viability (AID 651633; calls by dose curve;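 further: p53RE-bla HCT reporter cells with a stable beta-lactamase p53 reporter; series mostly up to about 83 µM; nearly all actives have a fitted effect of over 30% in size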)
Procedure, shortened: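 Viability counter-read: CellTiter-Glo luminescence (30 min, room temperature) in the same p53RE-bla plates. These plates had been exposed to compounds for 16 h at 37 C.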

[4] = qHTS assay for small molecules that induce genotoxicity in human embryonic kidney cells expressing luciferase-tagged ATAD5 - cell viability (AID 651634; calls by dose curve; further: nearly all actives have a fitted effect of over 25% in size)
Procedure, shortened: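 HEK293T cells carrying luciferase-tagged ATAD5, 2,000 cells/well, exposed to compound for 15.5 hr at 37C. Viability read as live-cell protease activity by CellTiter-Fluor fluorescence after 30 min at 37C.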

[5] = qHTS assay for small molecule disruptors of the mitochondrial membrane potential - cell viability (AID 720634; calls by dose curve;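 further: human HepG2 liver cancer cells; series mostly up to about 83 µM; nearly all actives have a fitted effect of over 20% in size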)
Procedure, shortened: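 HepG2 cells, 2,000 per well, attached overnight, then treated 1 hr at 37 C, 5% CO2. Viability read as ATP by CellTiter-Glo luminescence after 30 min at room temperature. Read in the same wells as the m-MPI membrane-potential dye assay.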

[6] = qHTS assay for small molecule disruptors of the mitochondrial membrane potential (AID 720635)
Procedure, shortened: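 Mitochondrial membrane potential tracked with Mito-MPS dye, red aggregates (ex 540/em 590 nm) against green monomers (ex 490/em 535 nm). Compound treatment 1 hr at 37C, dye 30 min in HepG2.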

[7] = qHTS assay to test for compound auto fluorescence at 590 nm (red) in HepG2 cells (AID 720674)
Procedure, shortened: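 1 hr compound incubation on HepG2 cells, 37 C, 5% CO2; plate read ex 540 nm / em 590 nm; intensities reported as Rose Bengal sodium equivalents.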

[8] = qHTS assay to test for compound auto fluorescence at 535 nm (green) in HepG2 cells (AID 720675)
[9] = qHTS assay to test for compound auto fluorescence at 460 nm (blue) in HEK293 cells (AID 720678)
Procedure, shortened: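 Cells were seeded and left to adhere for 4-5 hr at 37C. Compounds were then pin-transferred. After an overnight incubation at 37C under 5% CO2, intrinsic fluorescence at 405/460 nm was measured and referenced to triamterene.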

[10] = qHTS assay to test for compound auto fluorescence at 590 nm (red) in HEK293 cells (AID 720679)
Procedure, shortened: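 Each well held 2,000 HEK293 cells in medium containing 10% dialyzed FBS. Following 4-5 hr attachment at 37C, 23 nL test compound or DMSO was added; plates sat overnight, and red fluorescence (540/590nm) was recorded.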

[11] = qHTS assay to test for compound auto fluorescence at 535 nm (green) in HEK293 cells (AID 720680)
[12] = qHTS assay to test for compound auto fluorescence at 460 nm (blue) in HEK293 cell free culture (AID 720681)
Procedure, shortened: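 Blue fluorescence (Ex 405/Em 460 nm, triamterene-equivalent) was read immediately after pin transfer of compound or DMSO into medium (DMEM, 10% FBS) without cells.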

[13] = qHTS assay to test for compound auto fluorescence at 590 nm (red) in HEK293 cell free culture (AID 720683)
Procedure, shortened: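 Red-channel autofluorescence of compounds in culture medium (DMEM, 10% FBS), no cells, measured at 540/590 nm. Rose Bengal sodium is the reference fluorophore for equivalence.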

[14] = qHTS assay to test for compound auto fluorescence at 535 nm (green) in HepG2 cell free culture (AID 720686)
[15] = qHTS assay to test for compound auto fluorescence at 460 nm (blue) in HepG2 cells (AID 720687)
Procedure, shortened: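 Blue-channel autofluorescence (Ex/Em 405/460 nm, triamterene-equivalent) was measured after 1 hr compound exposure at 37 C, 5% CO2. Cells were HepG2, plated overnight at 37 C in MEM plus 10% FBS.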

[16] = molecular target: Glucocorticoid receptor (Homo sapiens) (UniProt P04150); test: qHTS assay to identify small molecule agonists of the glucocorticoid receptor (GR) signaling pathway (AID 720691; active means well fitted activation curve with a large enough effect in the signal ratio in the repeat runs, not every such curve was filed as active; the % refers to the signal ratio)
Procedure, shortened: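 GR-bla HeLa cells carrying a GRE-driven beta-lactamase reporter, exposed to compounds for 18 h at 37 C. Reporter activation read as fluorescence after 2 h with LiveBLAzer B/G FRET substrate at room temperature.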

[17] = molecular target: Glucocorticoid receptor (Homo sapiens) (UniProt P04150); test: qHTS assay to identify small molecule antagonists of the glucocorticoid receptor (GR) signaling pathway (AID 720692; active means well fitted inhibition curve with a large enough effect in the signal ratio in the repeat runs, not every such curve was filed as active; the % refers to the signal ratio)
Procedure, shortened: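 GR-bla HeLa cells carrying a GRE-driven beta-lactamase reporter received compound after 4 h plating, then dexamethasone (5 nM final). After 18 h at 37C, the FRET substrate was loaded for 2 h at room temperature and fluorescence read.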

[18] = qHTS assay to test for compound auto fluorescence at 535 nm (green) in HEK293 cell free culture (AID 720682)
Procedure, shortened: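 Steps: dispense DMEM/10% FBS into empty wells; pin in compound or DMSO; measure fluorescence at 485/535 nm. Values are fluorescein equivalents.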

[19] = qHTS assay to test for compound auto fluorescence at 590 nm (red) in HepG2 cell free culture (AID 720684)
Procedure, shortened: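 Steps: dispense MEM/10% FBS medium, no cells; pin compound or DMSO vehicle; read red channel, Ex/Em 540/590 nm. Output given as Rose Bengal sodium equivalents.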

[20] = qHTS assay to test for compound auto fluorescence at 460 nm (blue) in HepG2 cell free culture (AID 720685)
Procedure, shortened: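 Compound (23 nL) or DMSO pinned into cell-free MEM with 10% FBS; blue fluorescence read at 405/460 nm excitation/emission, expressed as auto-fluorescence equivalency to triamterene.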
On the % scale 0 is the no-effect control and ±100 the full control effect.

Glucocorticoid receptor (Homo sapiens), sequence (P04150 whole entry, looked up): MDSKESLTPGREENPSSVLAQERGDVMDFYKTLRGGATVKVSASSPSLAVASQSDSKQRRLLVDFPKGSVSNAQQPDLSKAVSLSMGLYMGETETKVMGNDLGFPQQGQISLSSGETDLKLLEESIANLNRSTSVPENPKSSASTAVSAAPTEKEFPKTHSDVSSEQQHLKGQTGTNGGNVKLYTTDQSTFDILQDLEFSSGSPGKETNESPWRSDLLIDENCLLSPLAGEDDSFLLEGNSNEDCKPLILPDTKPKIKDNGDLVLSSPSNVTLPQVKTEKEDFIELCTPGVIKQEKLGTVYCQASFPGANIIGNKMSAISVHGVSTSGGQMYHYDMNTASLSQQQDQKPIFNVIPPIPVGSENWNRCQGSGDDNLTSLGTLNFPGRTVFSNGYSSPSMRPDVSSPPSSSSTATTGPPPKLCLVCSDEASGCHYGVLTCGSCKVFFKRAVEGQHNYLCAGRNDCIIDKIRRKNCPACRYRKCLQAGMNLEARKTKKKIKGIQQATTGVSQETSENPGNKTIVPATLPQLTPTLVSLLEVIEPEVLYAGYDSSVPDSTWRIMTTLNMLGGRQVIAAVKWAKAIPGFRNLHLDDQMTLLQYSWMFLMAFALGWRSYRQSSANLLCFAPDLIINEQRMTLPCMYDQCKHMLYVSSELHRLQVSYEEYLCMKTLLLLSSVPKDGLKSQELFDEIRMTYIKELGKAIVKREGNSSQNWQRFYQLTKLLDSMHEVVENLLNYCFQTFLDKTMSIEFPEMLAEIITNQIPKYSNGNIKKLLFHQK

CC1N=C(N)OC1c1ccccc1 (stereo not drawn)
inactive: Potency [1] | outcome [2] | Potency [3] | Potency [4] | Potency [5] | Potency [6] | outcome [7] | outcome [8] | outcome [9] | outcome [10] | outcome [11] | outcome [12] | outcome [13] | outcome [14] | outcome [15] | Potency [16] | Potency [17]

C/C(=N\NC(=O)Nc1cc(F)cc(F)c1)c1ncccc1C(=O)O
inactive: Potency [1] | outcome [2] | Potency [3] | Potency [4] | Potency [5] | Potency [6] | outcome [8] | outcome [9] | outcome [10] | outcome [11] | outcome [12] | outcome [18] | outcome [13] | outcome [19] | outcome [20] | outcome [14] | outcome [15] | Potency [16] | Potency [17]

OP(O)c1ccccc1
inactive: Potency [1] | outcome [2] | Potency [3] | Potency [4] | Potency [5] | Potency [6] | outcome [7] | outcome [8] | outcome [9] | outcome [10] | outcome [11] | outcome [12] | outcome [13] | outcome [19] | outcome [20] | outcome [14] | outcome [15] | Potency [16] | Potency [17]

CCC1(c2ccccc2)CCC(=O)NC1=O (stereo not drawn)
inactive: Potency [1] | outcome [2] | Potency [3] | Potency [4] | Potency [5] | Potency [6] | outcome [7] | outcome [8] | outcome [9] | outcome [10] | outcome [12] | outcome [18] | outcome [13] | outcome [19] | outcome [20] | outcome [14] | outcome [15]

CC(C)(C)NC[C@H](O)c1ccc(O)cc1Cl
inactive: Potency [1] | outcome [2] | Potency [3] | Potency [4] | Potency [5] | Potency [6] | outcome [7] | outcome [8] | outcome [10] | outcome [11] | outcome [12] | outcome [18] | outcome [13] | outcome [20] | outcome [14] | outcome [15]

CC(C)[N+](C)(CCC(C(N)=O)(c1ccccc1)c1ccccc1)C(C)C
inactive: Potency [1] | outcome [2] | Potency [3] | Potency [4] | Potency [5] | Potency [6] | fluorescence, % of fluorescein control [8] -0.0469% [at 18.6 µM] | fluorescence, % of triamterene [9] 0.0132% [at 18.6 µM] | fluorescence, % of fluorescent control [10] -0.12% [at 18.6 µM] | fluorescence, % of fluorescein [11] 0.0067% [at 18.6 µM] | fluorescence, % of fluorescent control [12] 0.0496% [at 18.6 µM] | activity change [18] -0.0088% [at 18.6 µM] | fluorescence, % of fluorescent control [13] 0.0889% [at 18.6 µM] | fluorescence, % of Rose Bengal [19] 0.379% [at 18.6 µM] | fluorescence, % of fluorescent control [20] -0.0402% [at 18.6 µM] | fluorescence, % of fluorescein control [14] 0.0122% [at 18.6 µM] | fluorescence, % of fluorescent control [15] -0.0322% [at 18.6 µM] | Potency [16] | Potency [17]

CNC(=O)O/N=C(/CSC)C(C)(C)C
inactive: Potency [1] | outcome [2] | Potency [3] | Potency [4] | Potency [5] | outcome [7] | outcome [8] | outcome [9] | outcome [10] | outcome [11] | outcome [12] | outcome [18] | outcome [13] | outcome [19] | outcome [20] | outcome [14] | outcome [15] | Potency [16] | Potency [17]

CCCCCCC1CCOC1=O (stereo not drawn)
inactive: Potency [1] | outcome [2] | Potency [3] | Potency [4] | Potency [5] | Potency [6] | outcome [7] | outcome [8] | outcome [10] | outcome [12] | outcome [18] | outcome [13] | outcome [19] | outcome [14] | outcome [15] | Potency [16] | Potency [17]

O=C1CCCCC1Cl (stereo not drawn)
inactive: Potency [1] | outcome [2] | Potency [3] | Potency [4] | Potency [5] | Potency [6] | outcome [7] | outcome [8] | outcome [9] | outcome [10] | outcome [11] | outcome [12] | outcome [18] | outcome [13] | outcome [20] | outcome [14] | outcome [15] | Potency [16]

Cl/C=C/CCl
inactive: Potency [1] | outcome [2] | Potency [3] | Potency [4] | Potency [5] | Potency [6] | outcome [7] | outcome [8] | outcome [9] | outcome [10] | outcome [11] | outcome [12] | outcome [13] | outcome [19] | outcome [20] | outcome [14] | outcome [15] | Potency [16]

O=C/C=C/c1ccco1
inactive: Potency [1] | outcome [2] | Potency [3] | Potency [4] | Potency [5] | Potency [6] | outcome [7] | outcome [8] | outcome [9] | outcome [10] | outcome [11] | outcome [18] | outcome [13] | outcome [20] | outcome [14] | outcome [15] | Potency [16] | Potency [17]

C/C=C/CC#N
inactive: Potency [1] | outcome [2] | Potency [3] | Potency [4] | Potency [5] | outcome [7] | outcome [8] | outcome [9] | outcome [10] | outcome [11] | outcome [12] | outcome [18] | outcome [19] | outcome [14] | outcome [15]

COc1cc(CC(C)N)cc(OC)c1OC (stereo not drawn)
inactive: Potency [1] | outcome [2] | Potency [3] | Potency [4] | Potency [5] | Potency [6] | outcome [8] | outcome [9] | outcome [10] | outcome [13] | outcome [19] | outcome [20] | outcome [14] | outcome [15] | Potency [16]

CCOc1cc(OP(=S)(OC)OC)nc(CC)n1
inactive: Potency [1] | outcome [2] | Potency [3] | Potency [4] | Potency [5] | outcome [7] | outcome [8] | outcome [9] | outcome [10] | outcome [11] | outcome [12] | outcome [18] | outcome [13] | outcome [19] | outcome [14] | outcome [15] | Potency [16] | Potency [17]

ClC(Cl)(Cl)Cl
inactive: Potency [1] | outcome [2] | Potency [3] | Potency [4] | Potency [5] | Potency [6] | outcome [7] | outcome [8] | outcome [9] | outcome [10] | outcome [11] | outcome [12] | outcome [18] | outcome [13] | outcome [19] | outcome [20] | outcome [14] | outcome [15]
